Results from article PMC5540273 (PLoS ONE, 2017).

What follows are compounds tested on ABL1-phosphorylated. Conditions: concentration: 1 μM,replicates: in singlicate; n = 1.
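Note: KINOMEscan kinase panel screen.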

| Compound | %Inh |
| --- | --- |
| CN1CCN(CCNc2nc3cc(Oc4ccc(NC(=O)Nc5cc(C(F)(F)F)ccc5F)cc4)ccc3[nH]2)CC1.Cl.Cl [GW768504] | 23% |
| COc1cccc(OC)c1C(=O)Nc1cccc(-c2nn3ccccc3c2-c2ccnc(Nc3cccc(F)c3)n2)c1 [GSK361065] | 18% |
| CC(=O)Nc1ccc(-c2cc3ncnc(SCC(=O)O)c3s2)cc1 | 3% |
| COC(=O)c1cccc(NC(=O)NC2CCN(c3ccnc(Nc4cc(OC)c(OC)c(OC)c4)n3)C2)c1 (stereo not shown) [GSK1379767] | 0% |
| NC(=O)Nc1sc(-c2ccc(F)cc2)cc1C(N)=O [GW789449] | 0% |
| CCOC(=O)N1CCC(n2cnc(-c3ccc(F)cc3)c2-c2ccnc(N)n2)CC1 [SB-219952] | 2% |
| C[C@@H]1CCN(C(=O)N2CCCC2)C[C@@H]1N(C)c1ncnc2[nH]ccc12 | 9% |
| COc1cccc(C2=C(Nc3cccc(Cl)c3)C(=O)NC2=O)c1 [SB-341556] | 21% |
| COC(=O)c1cccc(NC(=O)NC2CCN(c3ccnc(NCc4ccc(F)cc4)n3)CC2)c1 [GSK1379860] | 0% |
| O=C(Nc1ccc(Oc2ccc3nc(NC(=O)C4CC4)cn3n2)c(F)c1)c1cccn(-c2ccccc2)c1=O | 88% |
| Cn1ccc2ncnc(Oc3ccc(NC(=O)Nc4cncc(C(F)(F)F)c4)c(Cl)c3)c21 | 35% |
| CSc1nccc(-c2c(-c3ccc(F)cc3)ncn2CCCN2CCOCC2)n1.Cl [SB-217146] | 31% |
| CCn1c(-c2nonc2N)nc2cncc(CNC3CCNCC3)c21.Cl [SB-747651] | 5% |
| Cc1ccc(C(=O)Nc2ccc(Oc3ccc4nc(NC(=O)C5CC5)cn4c3)c(F)c2)c(=O)n1-c1ccccc1 | 98.3% |
| Cl.c1ccc(Oc2ccc(Nc3ccnc4cc(-c5ccc(CN6CCNCC6)o5)ccc34)cc2)nc1 [GW567142] | 84% |
| Nc1nccc(-c2ccc3c(N)n[nH]c3c2)n1 [GSK1034945] | 0% |
| O=C(Nc1cccc(C(F)(F)F)c1)c1cccc(Oc2ccc3nccn3n2)c1 | 17% |
| CCNCC(Cc1ccccc1)NC(=O)c1cc(Br)c(-c2ccnc3[nH]ccc23)s1.Cl.Cl (stereo not shown) [GSK1383280] | 14% |
| Cl.Nc1n[nH]c2cc(-c3ccccn3)ccc12 [GSK2189892] | 0% |

| Compound | %Inh |
| --- | --- |
| O=C1NCCc2[nH]c(-c3ccncc3)cc21 | 0% |
| CS(=O)c1ccc(-c2coc3ccc(-c4n[nH]c(=O)o4)cc23)cc1 (stereo not shown) | 3% |
| Cc1ccn2nc(-c3ccc(F)cc3)c(-c3ccncc3)c2c1.Cl [GW457859] | 0% |
| Cn1ccc2ncnc(Oc3ccc(NC(=O)Nc4cnn(C(C)(C)C)c4)c(Cl)c3)c21 | 39% |
| Cn1ccc2ncnc(Oc3ccc(NC(=O)Nc4cccc(C(F)(F)F)c4)c(F)c3)c21 | 51% |
| COc1cc2ncn(-c3cc(OCC4CCCCC4)c(C(N)=O)s3)c2cc1OC [GSK204559] | 0% |
| COC(=O)Nc1nc2cc(Oc3ccc(NC(=O)Nc4cc(C(F)(F)F)ccc4Cl)cc3)ccc2[nH]1.Cl [GW697465] | 32% |
| N#Cc1cccc(C(=O)NC2CCN(c3ccnc(Nc4ccc(F)cc4)n3)C2)c1 (stereo not shown) [GSK1379708] | 0% |
| CN(c1cccc(CNc2nc(Nc3ccc4c(c3)CC(=O)N4)ncc2C(F)(F)F)c1)S(C)(=O)=O | 3% |
| CNC(=O)c1ccccc1Nc1nc(Nc2cccc(CS(C)(=O)=O)c2)ncc1C.O=CO [GSK1520489] | 99.9% |
| C[C@@H](Oc1cc(-n2cnc3cc(-c4cnn(C)c4)ccc32)sc1C(N)=O)c1ccccc1Cl [GSK580432] | 63% |
| COc1cc2c(Nc3ccc(NC(=O)c4ccccc4)cc3)ncnc2cc1OCCCN1CCOCC1 [GSK301329] | 0% |
| CC(C)S(=O)(=O)N1CCN(Cc2ccc3c(c2)nc(NC(=O)c2ccsc2)n3C[C@H](O)c2ccccc2)CC1 [GW635815] | 2% |
| CC(=O)Nc1nc2cnc(Nc3cc(NC(=O)c4cccc(CC(C)(C)C#N)c4)ccc3C)nc2s1 | 50% |
| Cc1nnc(-c2ccc3occ(-c4ccc(S(C)=O)cc4)c3n2)o1 (stereo not shown) | 30% |
| Cc1n[nH]c2cc(Nc3ccnc(Nc4cccc(CN5CCOCC5)c4)n3)ccc12 [GW682569] | 26% |
| Cl.Cl.NC[C@H](CC1CCCCC1)NC(=O)c1ccc(-c2ccnc3[nH]ccc23)s1 [GSK1581428] | 0% |
| COc1cccc(CNC(=O)NC2CCN(c3ccnc(Nc4cc(OC)c(OC)c(OC)c4)n3)C2)c1 (stereo not shown) [GSK1379765] | 0% |
